Measured values from PubChem BioAssay (NCATS).
Results filed as inconclusive are left out. Active and inactive are the calls of the source. The call rests on the fitted dose curve; in most records, active means well fitted curve in the direction sought with a large enough effect; inconclusive means small, poorly fitted or top-dose-only effect, or another doubt; inactive means no such curve, though single readings can be large; an effect the other way counts as inactive or inconclusive.

Tests used:
[1] = qHTS of pediatric cancer cell lines to identify multiple opportunities for drug repurposing: Primary screen for control Hh wild type fibroblast cells (AID 1347106);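 further: a drop in luminescence marks cytotoxicity and a rise apparent proliferation; nearly all actives have a fitted effect of over 55% in size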
In short: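 Cells (500-1,000/well) in growth media were settled 5 h at 37 degrees C, then given compounds for 48 h. Viability was read as CellTiter-Glo luminescence. Primary runs used MIPE at 11 points (0.78 nM-46 µM) and NPC at 8 points (0.59 nM-46 µM); follow-ups used 11 points.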

[2] = qHTS of pediatric cancer cell lines to identify multiple opportunities for drug repurposing: Primary screen for Rh30 cells (AID 1347107); further: nearly all actives have a fitted effect of over 75% in size
In short: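 Cells (500-1,000/well) rested 5 h, then received compounds for 48 h; metabolically active cells were measured by CellTiter-Glo luminescence. Final concentrations spanned up to 46 µM (MIPE, 11-point) or 0.59 nM-46 µM (NPC, 8-point) in primary screens, 11-point in follow-ups.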

[3] = qHTS of pediatric cancer cell lines to identify multiple opportunities for drug repurposing: Primary screen for Rh41 cells (AID 1347108);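 further: luminescence drop marks cytotoxic hits; nearly all actives have a fitted effect of over 70% in size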
In short: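 Following a 5-hour attachment period, cells at 500-1,000/well received compounds and were cultured for 48 hours. CellTiter-Glo was added and luminescence read to estimate viable, metabolically active cells.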

Measured: Potency
Further: series mostly up to about 46 µM.

NC(=O)c1cc([N+](=O)[O-])cc([N+](=O)[O-])c1
inactive: all assays above

CC(C)(N)Cc1ccccc1Cl
inactive: all assays above

COC(=O)[C@@H](N)CCCN/C(N)=N/[N+](=O)[O-]
inactive: all assays above

O=C(O)c1ccc(=O)[nH]c1
inactive: all assays above

CC1(C)C(C=C(Cl)Cl)C1C(=O)OC(C#N)c1cccc(Oc2ccccc2)c1 (stereo not given)
inactive: all assays above
